Laboratory results published in paper PMC5540273 (PLoS ONE, 2017).

These compounds were tested on BRSK2. Settings: concentration: 1 μM, replicates: in singlicate; n = 1.
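Note: KINOMEscan kinase panel screen.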

SMILES	%Inh [%]
O=C(Nc1n[nH]c2nc(-c3ccccc3)c(Br)cc12)C1CC1 [SB-708998]	32
COC(=O)c1c(-c2ccccc2)c2cc(Br)ccc2c(=O)n1Cc1ccc(NC(=O)CCC(=O)O)cc1	0
COc1cc2ncn(-c3cc(OCCCc4ccccc4)c(C(N)=O)s3)c2cc1OC [GSK205189]	3
Nc1nc(N)c2nc(-c3ccccc3)[nH]c2n1 [SKF-12778]	0
COc1ccc(CNC(=O)NC2CCN(c3ccnc(Nc4ccc(F)cc4)n3)C2)cc1 (stereo not drawn) [GSK1379706]	3
COc1ccc(Nc2nccc(N3CCC(NS(=O)(=O)c4ccc(NC(C)=O)cc4)C3)n2)cc1 (stereo not drawn) [GSK1379729]	0
CCS(=O)c1ccc(-c2coc3ccc(-c4nnc(C)o4)cc23)cc1 (stereo not drawn)	11
COc1cc2ncn(-c3cc(OCc4ccncc4)c(C(N)=O)s3)c2cc1OC [GSK336313]	0
O=C(Nc1n[nH]c2nc(-c3ccccc3)c(Cl)cc12)C1CC1 [SB-734909]	51
Cc1nnc(-c2ccc3ncn(-c4ccc(S(C)=O)cc4)c3c2)o1 (stereo not drawn)	0
Nc1n[nH]c2ncc(-c3ccccc3)cc12 [SB-517081]	0
COc1cc2ncn(-c3cc(OCc4ccc(S(C)(=O)=O)cc4)c(C(N)=O)s3)c2cc1OC [GW869979]	0
Cc1ccc(-c2ccc3c(ccc4sc5c(c43)NC[C@@H](C)N=C5N(C)C)n2)cn1	0
COc1cc(Nc2nccc(N3CCC(NC(=O)C(C)c4ccc(Cl)cc4)C3)n2)cc(OC)c1OC (stereo not drawn) [GSK1379757]	0
Cl.NS(=O)(=O)c1cccc(Nc2cc(-c3ccc(F)cc3)n[nH]2)c1 [GW824645]	0
CCCNC(=O)Nc1ccc(Oc2ncnc3ccn(C)c23)cc1	8
CCC(=O)c1c(-c2ccccc2)c2cc(Cl)ccc2c(=O)n1Cc1ccc(C(=O)O)cc1	0
O=c1cc(N2CCOCC2)nc2n(Cc3ccc(F)c(Cl)c3)ccn12 [GSK2297099]	0

SMILES	%Inh [%]
CCC(=O)c1c(-c2ccccc2)c2cc(Cl)ccc2c(=O)n1Cc1cc(S(C)(=O)=O)n(CC(N)=O)n1	0
FC(F)(F)c1ccc(-c2ncn(CCCN3CCOCC3)c2-c2ccncc2)cc1 [SB-217780]	7
Cc1nc(N(C)[C@H]2CN(C(=O)CC#N)CC[C@H]2C)c2cc[nH]c2n1	0
Nc1ncnc2c1ncn2-c1cccc2ccccc12 [SKF-97184]	22
Cc1nnc(-c2ccc(C)c(-c3ccc(C(=O)O)cc3)c2)o1 [GW608005]	8
COc1cccc(C2=C(Nc3cccc(C(=O)O)c3)C(=O)NC2=O)c1 [SB-390770]	17
COc1ccc(-c2cc3c(C)nc(N)nc3n([C@H]3CC[C@H](O)CC3)c2=O)cn1	0
Cc1cc(Nc2nc(-c3cccc(C)n3)nc3ccccc23)ccn1 [GW872411]	13
COc1cc2nccc(Nc3ccc(OCc4ccc(NC(C)=O)cc4)cc3)c2cc1OC.Cl [GW440135]	0
O=C(Nc1n[nH]c2cc(-c3ccccc3F)ccc12)C1CC1 [SB-733371]	0
CN(C)c1cc(-c2ccc3c(N)n[nH]c3c2)nc(N)n1 [GSK2219329]	0
CCS(=O)(=O)c1ccc(OC)c(Nc2ncc(-c3ccc(F)cc3)o2)c1.Cl [GW591947]	0
Nc1nc(-c2ccccc2F)c(-c2ccnc3ccccc23)s1 [GW560459]	4
Cc1nn2c(=O)cc(N3CCOCC3)nc2n1Cc1cccc(Cl)c1Cl [GSK2342769]	0
Fc1cccc(CSc2nnc(-c3ccc4c(c3)CCO4)o2)c1	0
Cc1cccc(-c2cc(-c3c[nH]nc3-c3ccccn3)ccn2)c1 [GW679395]	0
COc1cc2ncn(-c3cc(OCc4ccncc4Br)c(C(N)=O)s3)c2cc1OC [GW854278]	20
CC(C)(C)c1ccc(C(=O)Nc2cn3cc(-c4ccccc4)ccc3n2)cc1	0

Each compound was assayed on BTK. Settings: concentration: 1 μM, replicates: in singlicate; n = 1.

SMILES	%Inh [%]
O=C(Nc1n[nH]c2nc(-c3ccccc3)c(Br)cc12)C1CC1 [SB-708998]	0
COC(=O)c1c(-c2ccccc2)c2cc(Br)ccc2c(=O)n1Cc1ccc(NC(=O)CCC(=O)O)cc1	38
COc1cc2ncn(-c3cc(OCCCc4ccccc4)c(C(N)=O)s3)c2cc1OC [GSK205189]	0
Nc1nc(N)c2nc(-c3ccccc3)[nH]c2n1 [SKF-12778]	0
COc1ccc(CNC(=O)NC2CCN(c3ccnc(Nc4ccc(F)cc4)n3)C2)cc1 (stereo not drawn) [GSK1379706]	18
COc1ccc(Nc2nccc(N3CCC(NS(=O)(=O)c4ccc(NC(C)=O)cc4)C3)n2)cc1 (stereo not drawn) [GSK1379729]	26
CCS(=O)c1ccc(-c2coc3ccc(-c4nnc(C)o4)cc23)cc1 (stereo not drawn)	18
COc1cc2ncn(-c3cc(OCc4ccncc4)c(C(N)=O)s3)c2cc1OC [GSK336313]	0
O=C(Nc1n[nH]c2nc(-c3ccccc3)c(Cl)cc12)C1CC1 [SB-734909]	0
Cc1nnc(-c2ccc3ncn(-c4ccc(S(C)=O)cc4)c3c2)o1 (stereo not drawn)	0
Nc1n[nH]c2ncc(-c3ccccc3)cc12 [SB-517081]	0
COc1cc2ncn(-c3cc(OCc4ccc(S(C)(=O)=O)cc4)c(C(N)=O)s3)c2cc1OC [GW869979]	0
Cc1ccc(-c2ccc3c(ccc4sc5c(c43)NC[C@@H](C)N=C5N(C)C)n2)cn1	0
COc1cc(Nc2nccc(N3CCC(NC(=O)C(C)c4ccc(Cl)cc4)C3)n2)cc(OC)c1OC (stereo not drawn) [GSK1379757]	0
Cl.NS(=O)(=O)c1cccc(Nc2cc(-c3ccc(F)cc3)n[nH]2)c1 [GW824645]	0
CCCNC(=O)Nc1ccc(Oc2ncnc3ccn(C)c23)cc1	0
CCC(=O)c1c(-c2ccccc2)c2cc(Cl)ccc2c(=O)n1Cc1ccc(C(=O)O)cc1	0
O=c1cc(N2CCOCC2)nc2n(Cc3ccc(F)c(Cl)c3)ccn12 [GSK2297099]	0

SMILES	%Inh [%]
CCC(=O)c1c(-c2ccccc2)c2cc(Cl)ccc2c(=O)n1Cc1cc(S(C)(=O)=O)n(CC(N)=O)n1	0
FC(F)(F)c1ccc(-c2ncn(CCCN3CCOCC3)c2-c2ccncc2)cc1 [SB-217780]	0
Cc1nc(N(C)[C@H]2CN(C(=O)CC#N)CC[C@H]2C)c2cc[nH]c2n1	0
Nc1ncnc2c1ncn2-c1cccc2ccccc12 [SKF-97184]	0
Cc1nnc(-c2ccc(C)c(-c3ccc(C(=O)O)cc3)c2)o1 [GW608005]	0
COc1cccc(C2=C(Nc3cccc(C(=O)O)c3)C(=O)NC2=O)c1 [SB-390770]	0
COc1ccc(-c2cc3c(C)nc(N)nc3n([C@H]3CC[C@H](O)CC3)c2=O)cn1	0
Cc1cc(Nc2nc(-c3cccc(C)n3)nc3ccccc23)ccn1 [GW872411]	0
COc1cc2nccc(Nc3ccc(OCc4ccc(NC(C)=O)cc4)cc3)c2cc1OC.Cl [GW440135]	0
O=C(Nc1n[nH]c2cc(-c3ccccc3F)ccc12)C1CC1 [SB-733371]	0
CN(C)c1cc(-c2ccc3c(N)n[nH]c3c2)nc(N)n1 [GSK2219329]	0
CCS(=O)(=O)c1ccc(OC)c(Nc2ncc(-c3ccc(F)cc3)o2)c1.Cl [GW591947]	0
Nc1nc(-c2ccccc2F)c(-c2ccnc3ccccc23)s1 [GW560459]	0
Cc1nn2c(=O)cc(N3CCOCC3)nc2n1Cc1cccc(Cl)c1Cl [GSK2342769]	0
Fc1cccc(CSc2nnc(-c3ccc4c(c3)CCO4)o2)c1	33
Cc1cccc(-c2cc(-c3c[nH]nc3-c3ccccn3)ccn2)c1 [GW679395]	0
COc1cc2ncn(-c3cc(OCc4ccncc4Br)c(C(N)=O)s3)c2cc1OC [GW854278]	0
CC(C)(C)c1ccc(C(=O)Nc2cn3cc(-c4ccccc4)ccc3n2)cc1	0
